Screening results: PubChem, National Center for Advancing Translational Sciences (NCATS)
Nrf2 block = inhibitors of Nrf2 signaling; 360,000 compounds, 2.1% hits; A549 ARE-Fluc reporter, luciferase luminescence, 18-24 h; AID 504444; Potency, µM (top dose mostly 46 µM), usual class: inhibitors; also: nearly all actives have a fitted effect of over 60% in size
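Two sequential reads on A549 ARE_Fluc cells exposed to compound for 18-24 h: a CellTiter-Fluor fluorescence read for viability, then a luciferase luminescence read for Nrf2/ARE activity.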
KB-V1 cytotox = KB-V1 MDR subline cytotoxicity. KB-V1 MDR cells viability, CellTiter-Glo, 72 h. Potency, µM (series often up to 46.1 µM), usual class: cytotoxic. 400,000 compounds, 3.4% hits. AID 1347076; also: nearly all actives have a fitted effect of over 60% in size
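Drug-selected KB-V1 cells, grown in DMEM lacking phenol red with 10% FBS, receive compound titrations; after three days at 37 degrees C, surviving cell ATP is quantified by CellTiter-Glo luminescence and responses normalized and curve-fitted.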
KB-3-1 cytotox = KB-3-1 parental cell cytotoxicity. 400,000 compounds, 1.4% hits. Potency, µM (titrated, usually from 46.1 µM), usual class: cytotoxic. KB-3-1 viability, CellTiter-Glo ATP luminescence, 72 h. AID 1347075; also: nearly all actives have a fitted effect of over 60% in size
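Using CellTiter-Glo luminescence, growth of non-resistant KB-3-1 adenocarcinoma cells is assessed 72 h after pin-tool compound addition at 37 °C. Normalized responses across the concentration series yield fitted curves.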
A549 viability = counter-screen for Nrf2 inhibitors: cytotoxicity in A549 cells. A549 ARE-Fluc cells, CellTiter-Fluor viability, 18-24 h. Potency, µM (titrated, usually from 46 µM), actives largely listed as inhibitors. 390,000 compounds, 0.16% hits. AID 504648
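Cytotoxicity counterscreen: CellTiter-Fluor fluorescence was measured in A549 ARE_Fluc cells after 18-24 h of compound exposure in a concentration series. The subsequent BugLite luminescent read reports ARE-luciferase activity.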
Giardia kill = kills Giardia lamblia; Giardia lamblia trophozoite viability; activity change, % at 7.66 µM, hits read low; 340,000 compounds, 0.15% hits; AID 540267; in the data active = activity change below about -80%; inconclusive = between about -30% and that limit;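 also: parasites exposed to compound for two days anaerobically before the ATP read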
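Compounds were tested on trophozoites seeded at 100 cells/well and held 48 hrs at 37 deg C anaerobically. An ATP-based luminescent kit measured the remaining live cells.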
PI4K2A block = inhibitors of human PI4K2A. 420,000 compounds, 0.13% hits. AID 1346378. activity change, negative = inhibition, % at 76.9 µM. purified PI4K2A, ADP-Glo luminescence, 1 h; stronger effect = lower value. Q9BTU6; in the data active = activity change below about -50%; inconclusive = mostly about -30% to -49%
Target sequence (Q9BTU6 whole entry, looked up): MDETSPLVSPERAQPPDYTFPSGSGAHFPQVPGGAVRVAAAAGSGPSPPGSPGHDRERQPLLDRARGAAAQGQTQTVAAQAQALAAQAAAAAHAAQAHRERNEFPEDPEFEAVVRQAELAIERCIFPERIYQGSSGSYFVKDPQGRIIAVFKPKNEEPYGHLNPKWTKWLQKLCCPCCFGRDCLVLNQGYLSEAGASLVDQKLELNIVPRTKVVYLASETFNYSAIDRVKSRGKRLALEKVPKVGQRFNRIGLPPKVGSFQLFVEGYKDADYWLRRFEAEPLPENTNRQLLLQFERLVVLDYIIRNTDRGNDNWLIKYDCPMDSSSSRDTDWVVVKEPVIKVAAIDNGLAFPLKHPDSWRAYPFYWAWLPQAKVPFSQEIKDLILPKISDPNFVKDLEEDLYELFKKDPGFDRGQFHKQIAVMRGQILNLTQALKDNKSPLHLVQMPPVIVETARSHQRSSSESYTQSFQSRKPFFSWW
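Compounds are screened against recombinant PI4K2A using PI as substrate and ATP, the latter dispensed at 300 microM. Reactions run one hour at ambient temperature before ADP-Glo detection; full inhibition defined by wells lacking enzyme.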
Numbers stand for hits; n = inactive; u = inconclusive; x = no result given. Only some compounds are listed: those with a hit (about 5.7% of all), similar ones and a draw of the others. Unless noted, calls follow the shape of the dose curve; as a rule, active = well fitted curve in the direction sought with a large enough effect; inconclusive = small, poorly fitted or top-dose-only effect, or another doubt; inactive = no such curve, though single readings can be large; an effect the other way counts as inactive or inconclusive.

SMILES	Nrf2 block	KB-V1 cytotox	KB-3-1 cytotox	A549 viability	Giardia kill	PI4K2A block
Cc1ccc(S(=O)(=O)N2CCCC2C(=O)N(C)Cc2cccs2)cc1 (configuration not stated)	n	21µM	n	n	n	n
CCOc1ccccc1C(=O)Nc1ccc(S(=O)(=O)Nc2onc(C)c2C)cc1	u	n	n	n	x	n
O=[N+]([O-])c1cccc(S(=O)(=O)N2CCN(S(=O)(=O)c3ccc4c(c3)OCCO4)CC2)c1	n	x	x	n	x	x
O=C(c1ccc2ccccc2c1)C1CCCN(S(=O)(=O)c2cccnc2)C1 (configuration not stated)	21µM	16µM	n	n	n	n
Cc1nc(-c2ccc(S(=O)(=O)N3CCN(C(c4ccccc4)c4ccccc4)CC3)s2)cs1	n	n	n	n	n	n
COc1cccc(-c2nc(SCC(=O)NCC3CCCO3)c(-c3ccc(Cl)cc3)[nH]2)c1 (configuration not stated)	u	u	n	n	x	n
Cc1ccnc(NC(=S)N2CCN(c3cccc(N(C)C)c3)CC2)c1	x	n	n	x	x	x
CC(=O)N/C(=C\c1ccccc1)C(=O)OCc1ccccc1	n	n	n	n	n	n
Cc1[nH]c2ccc(C(=O)Nc3ccncc3)cc2c1C	12µM	n	n	n	n	n
Cc1cccc(NC(=O)c2ccc(OCC3CCCO3)cc2)c1C (configuration not stated)	u	20.6µM	n	n	n	n
Cc1ccc(Nc2nc(N)nc(CSC(=S)N3CCOCC3)n2)c(C)c1	u	8.2µM	n	n	n	n
COc1ccc(NC(=O)C(C)n2nc(-c3ccc(C)c(C)c3)ccc2=O)cc1OC (configuration not stated)	n	n	n	n	x	n
CCCCn1c(=O)cc(C)n(-c2ccccc2)c1=O	n	n	n	n	n	n
Cc1cccc(C)c1NC(=O)C(CCc1ccccc1)n1c(=O)c(-c2cc3ccccc3[nH]2)nc2ccccc21 (configuration not stated)	x	20.6µM	u	x	x	n
O=C(N/N=C(\c1ccccc1)c1ccccn1)c1ccccc1Cl	u	u	u	n	n	n
Cc1ccc(NC(=O)Nc2cccc([N+](=O)[O-])c2)cc1F	u	16µM	u	u	n	n
COc1ccc(NS(=O)(=O)c2ccc(N3CCOCC3)c(NC(=O)c3ccccc3Cl)c2)cc1	n	10µM	16µM	n	n	n
CSc1ccc(/C=C2\C=C(C(O)c3ccc(SC)cc3)c3ccccc32)cc1 (configuration not stated)	x	u	16µM	x	x	x
CCNC(=S)N1CCN(c2nc(-c3cccc(OC)c3)cs2)CC1	u	n	n	n	n	n
CCNC(=S)N/N=C/c1cc(C)n(-c2ccc(Cl)cc2)c1C	u	12µM	u	n	n	n
Cc1nc2ccc(NS(=O)(=O)c3ccc(F)c(F)c3)cc2s1	16µM	n	n	n	n	n
Cc1ccc(NS(=O)(=O)c2cccc(C(=O)N3CCCCCCC3)c2)cc1	u	u	n	u	n	n
CCCOc1ccccc1Cn1c(=O)oc2ccc(C)cc21	n	n	n	n	n	n
O=C(CN1C(=O)CCC1=O)c1ccc(-c2ccccc2)cc1	u	n	n	n	n	n
COc1cccc(-c2cc(C(=O)Nc3c(C)nn(Cc4ccccc4Cl)c3C)no2)c1	6.5µM	n	n	n	x	n
COc1ccc(-c2cc(C3C4C=CCCC4(C)C(=O)N3Cc3ccccc3)ccc2F)cc1OC (configuration not stated)	u	x	x	n	n	x
COc1ccc2c(c1)CCc1c(C(=O)Nc3c(C)nn(Cc4ccc(C)cc4)c3C)noc1-2	15µM	n	u	n	x	n
Cc1ccc(C2=CC(c3ccccc3)n3ncnc3N2)cc1 (configuration not stated)	n	n	n	n	n	n
